Data on 14 compounds can be found in PubChem BioAssay (NCATS).

The structures appear in SMILES notation. Inconclusive results are not listed. Unmarked numbers belong to inactive results. The source made the active and inactive calls. Unless noted, calls follow the shape of the dose curve; as a rule, active = well fitted curve in the direction sought with a large enough effect; inconclusive = small, poorly fitted or top-dose-only effect, or another doubt; inactive = no such curve, though single readings can be large; an effect the other way counts as inactive or inconclusive.

The nature of assay [1]: qHTS to identify inhibitors of the type 1 interferon - major histocompatibility complex class I in skeletal muscle: primary screen against the NCATS Pharmaceutical Collection (AID 1347407).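 Also: luminescence of HiBiT knocked into endogenous HLA-B as interferon-induced MHC class I level; % is scaled to controls: 0 for no effect and ±100 for the full control effect.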 An outline of the steps:
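Compounds […] were added to CRISPR-engineered HLA-B-HiBiT C25cl48 human myoblasts with 4.0 ng/ml IFN-beta. After 24 hrs at 37 C, cells were lysed and HiBiT luminescence measured.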

For assay [2], the target named is Protein phosphatase 1D (Homo sapiens) (UniProt O15297). As to the kind of experiment: RapidFire Mass Spectrometry qHTS Assay for Modulators of WT P53-Induced Phosphatase 1 (WIP1) (AID 1347424).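 Also: amount of dephosphorylated VEPPL-S-QETFS peptide product formed by WIP1; series mostly up to about 63 µM; plate controls were DMSO wells for no effect and GSK830371 inhibitor control at 10 µM for full effect.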 The method in brief:
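10 nM WIP1 + cpd, 1 h RT; + 2 uM VEPPL-pS-QETFS, 5 min RT; stop 0.5% formic acid; labelled product standard 1 uM; RapidFire MS. Buffer 50 mM Tris pH 7.5, 30 mM MgCl2, 1 mM TCEP.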

Assay [3] shares this target. Put plainly: Rhodamine-PBP qHTS Assay for Modulators of WT P53-Induced Phosphatase 1 (WIP1) (AID 1347425). Also: % of control where 0% means no effect. An outline of the steps:
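The read-out is the change in Rhodamine-PBP fluorescence (f1 - f0, ex 525/em 598 nm) as Pi is released, read each minute for 11 min. Final reaction: 5 nM WIP1, 10 uM phosphopeptide VEPPL-pS-QETFS, 10 uM Rh-PBP, 50 mM Tris-HCl pH 7.5, 30 mM MgCl2. Compound was preincubated with enzyme for 1 hour at room temperature.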

Assay [4] can be described thus: Primary qHTS for inhibitors of La Crosse Virus (LACV) - induced cell death in SH-SY5Y cells (AID 1508616).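 Also: top concentration of the series differs between compounds; 0% = infected DMSO wells and 100% = uninfected DMSO wells; higher means more rescue of cells from virus-induced death.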 An outline of the steps: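 SH-SY5Y cells (6000/well) plated 24 h, then given compounds by pin transfer and LACV at 0.01 MOI for 6 days at 37C. Viability measured by ATPLite luminescence, normalized to infected DMSO and uninfected DMSO.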
Assay [5] addresses Calcium and integrin-binding protein 1 (Homo sapiens) (UniProt Q99828). Put plainly: Primary qHTS for Identification of Calcium Integrin Binding Protein 1 (CIB1) Competitor (AID 1508620).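 Also: GST tagged CIB1 binding a fluorescein labelled alphaIIb integrin peptide tracer; top concentration of the series differs between compounds; % is scaled to controls: 0 for no effect and ±100 for the full control effect.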 The method in brief:
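CIB1-GST (1 uM final) and compound incubated 15 min at room temperature before adding FITC-alphaIIb peptide tracer (100 nM final). Competition for binding read by fluorescence polarization (ex 480, em 540) after another 15 min at room temperature.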

Assay [6] can be described thus: A High-Content qHTS Against Drug Library for the Identification of Small Molecules that Inhibit DYT1 Early Onset Primary Dystonia-Associated Cell Pathology (AID 1645839; calls by dose curve; also: series mostly up to about 46 µM). An outline of the steps: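 In this high-content image screen, delE TorsinA mislocalization in inducible Flp-In 293 cells is scored as %pathology, with cell count serving as the counterscreen. Compound exposure lasts 48 h under tetracycline induction in reduced-serum medium.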

The target of assay [7] is Cytochrome P450 2D6 (Homo sapiens) (UniProt P10635). As to the kind of experiment: Cytochrome P450 family 2 subfamily D member 6 (CYP2D6) small molecule antagonists: luciferase biochemical (cell-free) qHTS assay (AID 1645840; active = well fitted curve in the direction sought with a large enough effect in the repeat runs; an effect the other way counts as inactive or inconclusive; also: nearly all actives have a fitted effect of over 55% in size; also: potency is read from the fitted curve at half-maximal effect; as to activity change, negative = inhibition: series mostly up to about 57 µM; % is scaled to controls: 0 for no effect and ±100 for the full control effect). An outline of the steps:
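P450-Glo luminescent screen: recombinant CYP2D6 enzyme–proluciferin substrate mix preincubated with compound 10 min at room temperature, then NADPH regeneration added for 1 h at room temperature. Detection reagent added for 20 min; luciferin light read as relative luminescence units.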

In assay [8] the target is Cytochrome P450 2C9 (Homo sapiens) (UniProt P11712). As to the kind of experiment: Cytochrome P450 family 2 subfamily C member 9 (CYP2C9) small molecule antagonists: luciferase biochemical (cell-free) qHTS assay (AID 1645842; active = well fitted curve in the direction sought with a large enough effect in the repeat runs; an effect the other way counts as inactive or inconclusive; also: nearly all actives have a fitted effect of over 55% in size; also: potency is read from the fitted curve at half-maximal effect). An outline of the steps: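 Luminescence, after 20 min with luciferin detection reagent, reflected CYP2C9 turnover during a 1 h NADPH-driven reaction at 37C. Enzyme-substrate mix contained 0.4% bovine serum albumin and was preincubated with compound 10 min at room temperature.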

Assay [9] in a line: Primary qHTS for small molecule stabilizers of the endoplasmic reticulum resident proteome: Secreted ER Calcium Modulated Protein (SERCaMP) assay (AID 1508630). Also: % is scaled to controls: 0 for no effect and ±100 for the full control effect. An outline of the steps: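 GLuc-SERCaMP-expressing SH-SY5Y cells, pretreated 16 h with compound, are challenged with thapsigargin to empty ER calcium stores; after 4 h, coelenterazine is added directly to the medium and luminescence is imaged.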

Assay [10] concerns the target Cytochrome P450 3A4 (Homo sapiens) (UniProt P08684). Put plainly: Cytochrome P450 family 3 subfamily A member 4 (CYP3A4) small molecule antagonists: luciferase qHTS assay (AID 1645841; active = well fitted curve in the direction sought with a large enough effect in the repeat runs; an effect the other way counts as inactive or inconclusive; also: nearly all actives have a fitted effect of over 45% in size). An outline of the steps:
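Luminescent CYP3A4 activity readout: compounds plus enzyme-substrate mix 10 min at room temperature, reaction started with NADPH regenerating system for 1 h, stopped with detection reagent, read after 20 min. Ketoconazole served as control.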

A short description of assay [11]: Primary qHTS for inhibitors of nuclear receptor binding SET domain protein 2 (NSD2) in an isogenic RCH-ACV NSD2 p.E1099K mutant (9B) (AID 1645876). Also: nearly all actives have a fitted effect of over 70% in size.
The nature of assay [12]: Primary qHTS for inhibitors of nuclear receptor binding SET domain protein 2 (NSD2) in an RCH-ACV wild type WT cells (2C) (AID 1645877). Also: nearly all actives have a fitted effect of over 70% in size. Also: potency is read from the fitted curve at half-maximal effect.
In assay [13] the target is Rap guanine nucleotide exchange factor 3 (Homo sapiens) (UniProt O95398). Put plainly: Confirmatory qHTS for antagonist of cAMP-regulated guanine nucleotide exchange factor 3 (EPAC1) (AID 1645880).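 Also: plate controls were DMSO only for no effect and full effect of the ATA control for full effect; nearly all actives have a fitted effect of over 55% in size.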 The method in brief: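 Nucleotide exchange uses 100 nM EPAC1, 250 nM RAP1B-BODIPY-GDP and 50 uM GDP, with compounds in a concentration-titration series. After 5 min at room temperature, fluorescence (480 nm ex/540 nm em) is read every 5 min for 30 min. Data are normalized to control ATA and DMSO.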

For assay [14] the target is unchanged. As to the kind of experiment: Confirmatory qHTS for agonist of cAMP-regulated guanine nucleotide exchange factor 3 (EPAC1) (AID 1645881).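 Also: EPAC1 catalysed release of BODIPY-GDP from Rap1B seen as fluorescence loss; 100% = effect of cAMP agonist control; nearly all actives have a fitted effect of over 75% in size.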

Sequence of Cytochrome P450 2C9 (Homo sapiens) (P11712 whole entry, looked up): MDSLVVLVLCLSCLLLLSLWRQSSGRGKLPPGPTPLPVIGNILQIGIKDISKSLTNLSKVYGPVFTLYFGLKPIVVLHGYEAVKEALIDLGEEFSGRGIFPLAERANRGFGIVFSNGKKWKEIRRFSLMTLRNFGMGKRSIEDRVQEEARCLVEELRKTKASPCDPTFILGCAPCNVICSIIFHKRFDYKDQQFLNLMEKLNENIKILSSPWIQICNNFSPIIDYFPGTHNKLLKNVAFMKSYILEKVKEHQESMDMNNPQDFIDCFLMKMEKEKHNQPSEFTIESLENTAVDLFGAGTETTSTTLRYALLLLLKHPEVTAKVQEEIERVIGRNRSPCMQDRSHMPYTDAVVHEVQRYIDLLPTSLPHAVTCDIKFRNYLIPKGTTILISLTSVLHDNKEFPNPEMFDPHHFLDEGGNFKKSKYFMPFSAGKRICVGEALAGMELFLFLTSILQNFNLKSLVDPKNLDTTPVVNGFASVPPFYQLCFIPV
Sequence of Cytochrome P450 2D6 (Homo sapiens) (P10635 whole entry, looked up): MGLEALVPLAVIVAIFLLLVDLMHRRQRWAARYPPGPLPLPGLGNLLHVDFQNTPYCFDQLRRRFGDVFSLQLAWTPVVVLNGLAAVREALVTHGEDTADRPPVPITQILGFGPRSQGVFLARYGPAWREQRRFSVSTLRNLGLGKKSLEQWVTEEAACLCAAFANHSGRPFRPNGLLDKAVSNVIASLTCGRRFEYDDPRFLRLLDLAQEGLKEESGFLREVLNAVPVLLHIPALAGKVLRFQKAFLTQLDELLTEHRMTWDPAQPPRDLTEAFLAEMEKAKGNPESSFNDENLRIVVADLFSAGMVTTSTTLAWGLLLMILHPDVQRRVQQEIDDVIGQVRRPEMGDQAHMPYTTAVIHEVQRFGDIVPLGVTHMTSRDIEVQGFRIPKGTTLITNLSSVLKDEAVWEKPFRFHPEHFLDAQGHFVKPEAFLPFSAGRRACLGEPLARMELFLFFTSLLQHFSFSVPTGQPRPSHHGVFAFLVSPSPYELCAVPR
Sequence of Protein phosphatase 1D (Homo sapiens) (O15297 whole entry, looked up): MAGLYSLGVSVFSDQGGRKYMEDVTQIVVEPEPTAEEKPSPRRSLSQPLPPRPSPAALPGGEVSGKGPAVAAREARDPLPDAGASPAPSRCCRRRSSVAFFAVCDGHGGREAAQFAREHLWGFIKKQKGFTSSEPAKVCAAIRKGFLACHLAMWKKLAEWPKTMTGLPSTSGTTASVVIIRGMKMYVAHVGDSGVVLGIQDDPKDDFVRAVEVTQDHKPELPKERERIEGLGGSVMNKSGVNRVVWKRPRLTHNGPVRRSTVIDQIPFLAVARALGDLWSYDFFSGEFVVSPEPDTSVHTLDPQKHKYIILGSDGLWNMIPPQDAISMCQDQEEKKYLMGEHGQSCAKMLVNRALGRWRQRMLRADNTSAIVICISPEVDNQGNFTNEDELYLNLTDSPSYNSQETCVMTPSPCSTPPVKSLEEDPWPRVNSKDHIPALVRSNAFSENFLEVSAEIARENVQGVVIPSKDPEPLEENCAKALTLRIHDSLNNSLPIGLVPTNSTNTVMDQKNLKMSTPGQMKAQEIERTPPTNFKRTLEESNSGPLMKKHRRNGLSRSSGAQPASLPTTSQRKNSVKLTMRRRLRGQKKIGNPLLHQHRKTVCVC
Sequence of Calcium and integrin-binding protein 1 (Homo sapiens) (Q99828 whole entry, looked up): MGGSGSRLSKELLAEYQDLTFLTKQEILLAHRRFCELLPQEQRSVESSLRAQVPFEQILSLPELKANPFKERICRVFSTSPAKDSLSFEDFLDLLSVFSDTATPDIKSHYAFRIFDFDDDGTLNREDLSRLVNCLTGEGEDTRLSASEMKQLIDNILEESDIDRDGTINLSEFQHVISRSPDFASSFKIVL
Sequence of Rap guanine nucleotide exchange factor 3 (Homo sapiens) (O95398 whole entry, looked up): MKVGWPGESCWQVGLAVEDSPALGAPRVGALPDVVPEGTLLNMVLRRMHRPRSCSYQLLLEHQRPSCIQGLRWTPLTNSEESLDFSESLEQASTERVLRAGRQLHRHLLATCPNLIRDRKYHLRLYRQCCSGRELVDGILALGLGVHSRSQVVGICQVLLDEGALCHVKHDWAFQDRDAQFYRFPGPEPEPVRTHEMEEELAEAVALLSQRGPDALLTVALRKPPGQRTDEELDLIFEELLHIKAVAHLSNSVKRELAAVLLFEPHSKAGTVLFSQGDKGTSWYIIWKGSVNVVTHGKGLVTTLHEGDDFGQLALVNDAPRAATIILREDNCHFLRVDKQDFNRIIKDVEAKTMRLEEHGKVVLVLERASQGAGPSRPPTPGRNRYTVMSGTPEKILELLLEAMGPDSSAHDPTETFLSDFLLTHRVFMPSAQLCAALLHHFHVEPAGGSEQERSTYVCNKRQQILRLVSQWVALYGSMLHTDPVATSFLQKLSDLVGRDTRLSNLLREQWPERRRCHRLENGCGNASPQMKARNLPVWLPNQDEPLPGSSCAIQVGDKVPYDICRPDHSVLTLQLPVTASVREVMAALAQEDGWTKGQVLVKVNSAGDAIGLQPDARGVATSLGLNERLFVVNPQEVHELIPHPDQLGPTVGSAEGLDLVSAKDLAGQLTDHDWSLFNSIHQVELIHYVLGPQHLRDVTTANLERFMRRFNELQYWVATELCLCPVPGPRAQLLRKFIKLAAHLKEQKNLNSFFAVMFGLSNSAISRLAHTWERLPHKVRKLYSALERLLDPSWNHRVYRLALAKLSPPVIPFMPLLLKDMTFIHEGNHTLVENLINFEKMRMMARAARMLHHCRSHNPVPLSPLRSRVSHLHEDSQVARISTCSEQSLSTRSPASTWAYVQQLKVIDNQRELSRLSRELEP
Sequence of Cytochrome P450 3A4 (Homo sapiens) (P08684 whole entry, looked up): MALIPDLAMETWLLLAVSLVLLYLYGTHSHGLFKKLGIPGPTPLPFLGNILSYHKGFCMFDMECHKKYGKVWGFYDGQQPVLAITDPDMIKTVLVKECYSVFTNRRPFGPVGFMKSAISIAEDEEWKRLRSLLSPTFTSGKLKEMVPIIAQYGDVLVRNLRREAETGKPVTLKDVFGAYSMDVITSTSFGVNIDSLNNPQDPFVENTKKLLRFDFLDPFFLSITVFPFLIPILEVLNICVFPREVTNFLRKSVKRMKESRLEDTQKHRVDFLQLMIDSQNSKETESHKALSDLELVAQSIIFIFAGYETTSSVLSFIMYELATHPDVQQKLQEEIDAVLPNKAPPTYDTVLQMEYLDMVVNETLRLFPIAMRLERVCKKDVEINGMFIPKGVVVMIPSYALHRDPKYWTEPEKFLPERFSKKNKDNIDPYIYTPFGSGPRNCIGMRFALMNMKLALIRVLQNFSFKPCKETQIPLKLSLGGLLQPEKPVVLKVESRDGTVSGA

Regarding `Cc1cc(=O)[nH]c(=S)[nH]1`, the result in assay [1], in [2], in assay [3], in assay [4] and in assay [5] was inactive. Further, the Potency result in assay [6], in assay [7] and in assay [8] was “inactive” throughout.

On to `O=C(O)c1cc(=O)c2ccccc2o1`, for which the call in assay [1], in assay [2], in assay [3], in assay [4], in [5] and in assay [9] was inactive. Also, the compound was called inactive in assay [10]. Besides, the Potency result in assay [7], in assay [8] and in assay [11] was “inactive” each time.

`CCCCCCCCCCOc1cc2c(=O)c(C(=O)OCC)c[nH]c2cc1OCC`: the activity change, negative = inhibition is 0.347% [at 3.83 µM] in [1]; 14.2% [at 6.17 µM] in assay [2]; 9.27% [at 4.81 µM] in [3]; 6.25% [at 12.4 µM] in assay [5]; 2.46% [at 3.88 µM] in assay [9]; 3.17% [at 4.83 µM] in [7]. In assay [8], the activity change, negative = inhibition was 5.88% [at 4.83 µM]. The activity change in assay [4] was 5.38% [at 0.431 µM]. The outcome in [11] was “inactive [at 4.96 µM]”. In addition, the activity change, negative = cell killing in assay [12] is 4.45% [at 4.96 µM].

In the case of `Cc1cc(OI)c(C(C)C)cc1-c1cc(C(C)C)c(OI)cc1C`, the compound was classed as inactive in assay [1], in assay [2], in assay [3], in assay [4], in [5] and in assay [9]. Further, the Potency in [8] is 12.3 µM (active). In addition, the Potency entry in assay [11] and in [12] was “inactive” throughout.

For the compound `CC(=O)OCC(=O)[C@@]1(O)CC[C@H]2[C@@H]3CCC4=CC(=O)C=C[C@]4(C)[C@@]3(F)[C@@H](O)C[C@@]21C`, the result in assay [1], in assay [2], in [3], in assay [4], in [5] and in assay [9] was inactive. Also, the Potency result in assay [7] and in assay [8] was “inactive” throughout. Further, in [12], the Potency is 21.1 nM (active).

In the case of `CCN1CC(CCN2CCOCC2)C(c2ccccc2)(c2ccccc2)C1=O` (stereo unspecified), the result in assay [1], in assay [2], in [3], in assay [4], in assay [5] and in [9] was inactive. Moreover, the Potency in assay [7] is 436 nM (active). In assay [8], the Potency result is “inactive”.

Consider `CC(=O)Nc1cccc(O)c1`, for which the result in assay [1], in [2], in assay [3], in [4], in [5] and in [9] was inactive. The Potency result in assay [7], in assay [8], in [11] and in assay [12] was “inactive” in each case.

Turning to `Cc1cccc(Nc2ccccc2C(=O)O)c1C`, the outcome in assay [1], in [2], in assay [3], in [4], in [5] and in [9] was inactive. For the same compound, the Potency result in assay [7], in assay [11] and in assay [12] was “inactive” each time.

For `NC(=O)N[C@@H](CCC(=O)O)C(=O)O`, the outcome in [1], in assay [2], in [3], in [4] and in assay [5] was inactive. Also, the Potency result in [6], in assay [7], in assay [8], in [11] and in [12] was “inactive” in each case.

Take `NC(=O)NC1NC(=O)NC1=O` (stereo unspecified): the compound was called inactive in assay [1], in assay [2], in assay [3], in assay [4], in [5] and in assay [13]. Also, in assay [14], the compound was classed as inactive. Moreover, the Potency result in assay [6], in assay [7], in assay [8], in [11] and in assay [12] was “inactive” in each case.

Take `CC(=O)N(CC(O)CO)c1c(I)c(C(=O)NCC(O)CO)c(I)c(C(=O)NCC(O)CO)c1I` (stereo unspecified): the compound was called inactive in assay [1], in [2], in assay [3], in assay [4] and in assay [5]. The Potency result in assay [6], in assay [7], in assay [11] and in [12] was “inactive” throughout.

For the compound `CCOC(N)=O`, the outcome in assay [1], in [2], in assay [3], in [4] and in assay [5] was inactive. Also, the Potency entry in [6], in [7], in assay [8], in [11] and in [12] was “inactive” each time.

For `CC(C)c1cc2c(cc1S(=O)(=O)O)[C@@]1(C)CCC[C@@](C)(C(=O)O)[C@@H]1CC2`, the call in assay [1], in assay [2], in assay [3], in assay [4] and in assay [5] was inactive. Moreover, the Potency entry in assay [6], in assay [7], in assay [8] and in [11] was “inactive” throughout.

Take `C1CCN2C[C@@H]3C[C@@H](CN4CCCC[C@@H]34)[C@H]2C1`: the compound was classed as inactive in [1], in assay [2], in assay [3], in assay [4] and in [5]. Further, the Potency entry in assay [6], in assay [11] and in [12] was “inactive” in each case.
